From PubChem BioAssay (EPA / NIEHS)
Activity calls are given as the source filed them. How the source made its calls: active means hit-call score of the fitted dose curve at least 0.9, where 1 is the maximum; inactive means score below 0.9.

Key:
[1] = target: Bile acid receptor (Homo sapiens) (UniProt Q96RI1); experiment: ATG_IR1_CIS: Attagene CIS-FACTORIAL HepG2 Assay for human Nuclear Receptor Subfamily 1 Group H Member 4 (NR1H4), IR1 submotif (AID 2282946); conditions: IR1 reporter transcription, actives raise or lower the signal
Sequence of Bile acid receptor (Homo sapiens) (Q96RI1 whole entry, looked up, the tested form may be a part): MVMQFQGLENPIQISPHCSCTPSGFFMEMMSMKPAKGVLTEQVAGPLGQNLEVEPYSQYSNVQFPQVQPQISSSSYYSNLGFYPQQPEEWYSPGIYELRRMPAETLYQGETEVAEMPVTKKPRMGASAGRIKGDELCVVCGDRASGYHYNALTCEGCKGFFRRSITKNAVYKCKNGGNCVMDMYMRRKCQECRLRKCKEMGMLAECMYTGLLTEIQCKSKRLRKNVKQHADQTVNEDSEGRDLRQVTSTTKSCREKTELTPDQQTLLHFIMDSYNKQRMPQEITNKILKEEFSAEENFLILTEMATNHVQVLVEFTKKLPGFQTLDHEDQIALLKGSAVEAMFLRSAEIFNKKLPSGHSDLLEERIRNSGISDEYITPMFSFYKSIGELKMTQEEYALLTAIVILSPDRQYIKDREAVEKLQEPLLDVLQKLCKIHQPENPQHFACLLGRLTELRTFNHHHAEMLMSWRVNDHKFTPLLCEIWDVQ
Summary of the method: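 Cells (human HepG2) carry transiently transfected cis-promoter reporter transcription units. Compounds are incubated 24 h, total RNA is reverse-transcribed and amplified, and labelled fragments are resolved by capillary electrophoresis. Curves use DMSO as baseline.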

[2] = ATG_GRE_CIS: Attagene CIS-FACTORIAL HepG2 Assay for human Glucocorticoid Response Elements (GRE) (AID 2282947); conditions: HepG2 GRE cis-reporter, Attagene multiplex mRNA; actives raise or lower the signal
Summary of the method: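 Assay uses human hepatoma HepG2 cells transfected with cis-promoter reporter units, exposed 24 h. mRNA from reporters detected by RT-PCR plus capillary electrophoresis; DMSO serves as negative control and baseline.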

[3] = ATG_ISRE_CIS: Attagene CIS-FACTORIAL HepG2 Assay for human Interferon Regulatory Factor 1 (IRF1) binding to an Interferon-Stimulated Response Element (ISRE) (AID 2282948); conditions: HepG2 ISRE cis-reporter (Attagene), mRNA transcription readout; actives raise or lower the signal
Summary of the method: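 Transfected HepG2 (multiple reporter transcription units, cis elements) dosed 24 h. RNA → oligo(dT) RT → PCR → 6-FAM primer extension → HpaI → CE. DMSO = negative control/baseline.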

[4] = ATG_M_32_CIS: Attagene CIS-FACTORIAL HepG2 Assay for M32 Transcription Factor (Internal Marker) (AID 2282949); conditions: HepG2 Attagene cis-factorial M32 reporter, mRNA; actives raise or lower the signal;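 further: background control marker of the multiplexed CIS panel rather than a real target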
Summary of the method: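 Following 24 h chemical exposure of HepG2 cells transiently expressing cis-promoter reporter constructs, reporter transcript levels were determined by RT-PCR with fluorescent labelling and capillary electrophoresis, then fitted bidirectionally against DMSO.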

[5] = ATG_M_06_CIS: Attagene CIS-FACTORIAL HepG2 Assay for M06 Transcription Factor (Internal Marker) (AID 2282950); conditions: HepG2 Attagene CIS-FACTORIAL M06 internal marker reporter; actives raise or lower the signal
Summary of the method: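 Internal background marker within multiplexed cis-reporter HepG2 system. Cells transiently transfected, dosed 24 h; reporter mRNA measured by RT-PCR, HpaI digestion and capillary electrophoresis. Bidirectional fit relative to DMSO.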

[6] = target: Hypoxia-inducible factor 1-alpha (Homo sapiens) (UniProt Q16665); experiment: ATG_HIF1a_CIS: Attagene CIS-FACTORIAL HepG2 Assay for human Hypoxia Inducible Factor 1 (HIF1A) (AID 2282951); conditions: HepG2 Attagene cis-factorial HIF1a reporter transcription; actives raise or lower the signal
Sequence of Hypoxia-inducible factor 1-alpha (Homo sapiens) (Q16665 whole entry, looked up): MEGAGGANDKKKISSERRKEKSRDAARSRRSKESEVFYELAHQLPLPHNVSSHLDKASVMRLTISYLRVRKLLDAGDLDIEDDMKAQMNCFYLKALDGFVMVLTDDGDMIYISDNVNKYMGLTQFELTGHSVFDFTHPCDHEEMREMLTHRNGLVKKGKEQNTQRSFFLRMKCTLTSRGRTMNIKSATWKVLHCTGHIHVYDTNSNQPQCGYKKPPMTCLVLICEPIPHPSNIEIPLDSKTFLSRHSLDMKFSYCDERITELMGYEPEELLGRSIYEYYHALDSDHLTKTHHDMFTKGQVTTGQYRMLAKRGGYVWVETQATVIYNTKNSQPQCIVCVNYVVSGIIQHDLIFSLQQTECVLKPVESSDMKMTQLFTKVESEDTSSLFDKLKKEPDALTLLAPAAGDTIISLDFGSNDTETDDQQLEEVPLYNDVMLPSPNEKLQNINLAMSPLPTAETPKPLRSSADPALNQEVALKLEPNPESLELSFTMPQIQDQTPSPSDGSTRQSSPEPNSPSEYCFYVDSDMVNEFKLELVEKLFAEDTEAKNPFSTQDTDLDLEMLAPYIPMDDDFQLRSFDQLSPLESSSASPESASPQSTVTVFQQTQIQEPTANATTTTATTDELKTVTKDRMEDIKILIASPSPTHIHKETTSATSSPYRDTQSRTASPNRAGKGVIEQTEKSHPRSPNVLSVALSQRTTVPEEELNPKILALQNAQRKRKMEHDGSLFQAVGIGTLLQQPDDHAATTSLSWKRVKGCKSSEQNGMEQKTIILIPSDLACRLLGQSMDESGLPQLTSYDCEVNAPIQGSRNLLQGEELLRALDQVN
Summary of the method: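 Measures endogenous transcription-factor activity through cis-regulated reporter mRNA in HepG2. Cells dosed 24 h; transcripts quantified by RT-PCR with 6-FAM-labelled products separated by capillary electrophoresis; DMSO serves as negative control.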

[7] = target: Hepatocyte nuclear factor 6 (Homo sapiens) (UniProt Q9UBC0); experiment: ATG_HNF6_CIS: Attagene CIS-FACTORIAL HepG2 Assay for human Hepatocyte Nuclear Factor 6 (HNF6) (AID 2282952); conditions: HepG2 Attagene cis-factorial HNF6 reporter transcription; actives raise or lower the signal
Sequence of Hepatocyte nuclear factor 6 (Homo sapiens) (Q9UBC0 whole entry, looked up): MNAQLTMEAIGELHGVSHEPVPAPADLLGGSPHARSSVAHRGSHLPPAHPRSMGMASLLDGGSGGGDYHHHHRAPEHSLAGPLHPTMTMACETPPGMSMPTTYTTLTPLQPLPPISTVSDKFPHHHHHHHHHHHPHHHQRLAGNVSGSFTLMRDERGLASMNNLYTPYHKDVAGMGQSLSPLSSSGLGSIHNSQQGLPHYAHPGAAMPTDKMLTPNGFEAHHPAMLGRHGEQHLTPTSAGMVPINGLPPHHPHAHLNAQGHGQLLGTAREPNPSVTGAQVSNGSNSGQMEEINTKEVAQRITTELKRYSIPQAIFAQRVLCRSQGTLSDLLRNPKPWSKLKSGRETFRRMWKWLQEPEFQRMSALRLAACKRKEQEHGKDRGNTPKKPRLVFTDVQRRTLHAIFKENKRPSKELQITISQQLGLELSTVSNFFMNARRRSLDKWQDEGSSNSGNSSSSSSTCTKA
Summary of the method: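 HepG2, transient MRTU transfection (cis promoters); 24 h chemical exposure; total RNA → oligo(dT) RT → PCR → 6-FAM labelling → HpaI cut → CE; bidirectional fit vs DMSO.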

[8] = target: Heat shock factor protein 1 (Homo sapiens) (UniProt Q00613); experiment: ATG_HSE_CIS: Attagene CIS-FACTORIAL HepG2 Assay for human Heat Shock Transcription Factor 1 (HSE) (AID 2282953); conditions: HepG2 HSE cis-reporter, Attagene RNA transcription; actives raise or lower the signal
Sequence of Heat shock factor protein 1 (Homo sapiens) (Q00613 whole entry, looked up): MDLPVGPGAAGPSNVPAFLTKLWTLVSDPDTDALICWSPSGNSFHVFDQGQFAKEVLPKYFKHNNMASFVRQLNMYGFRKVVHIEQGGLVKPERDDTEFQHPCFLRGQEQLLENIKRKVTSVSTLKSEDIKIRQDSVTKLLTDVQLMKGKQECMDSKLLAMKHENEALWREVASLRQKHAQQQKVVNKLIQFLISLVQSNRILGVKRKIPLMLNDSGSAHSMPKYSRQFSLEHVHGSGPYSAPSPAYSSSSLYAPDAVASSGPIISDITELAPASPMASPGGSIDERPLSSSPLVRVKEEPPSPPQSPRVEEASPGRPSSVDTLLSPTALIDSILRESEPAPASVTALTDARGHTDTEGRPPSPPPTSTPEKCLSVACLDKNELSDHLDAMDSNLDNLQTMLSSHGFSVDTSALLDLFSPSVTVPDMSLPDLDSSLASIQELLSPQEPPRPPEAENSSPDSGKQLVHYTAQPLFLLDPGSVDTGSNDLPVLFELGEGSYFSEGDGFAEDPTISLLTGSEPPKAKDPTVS
Summary of the method: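 HepG2 cells transfected with cis-promoter reporter units sensing endogenous transcription factor activity; reporter mRNA quantified 24 h post-dose by RT-PCR and capillary electrophoresis of 6-FAM-labelled products. Bidirectional fitting against DMSO.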

[9] = ATG_MRE_CIS: Attagene CIS-FACTORIAL HepG2 Assay for human Metal Responsive Element (MRE) (AID 2282954); conditions: HepG2 MRE cis-reporter transcription, Attagene multiplex; actives raise or lower the signal
Summary of the method: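 After a 24 h chemical exposure, transiently transfected HepG2 cells yield RNA whose reporter sequences are amplified, FAM-labelled and sized by capillary electrophoresis. Curves are fitted bidirectionally relative to DMSO.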

[10] = ATG_PBREM_CIS: Attagene CIS-FACTORIAL HepG2 Assay for human Phenobarbital-responsive Enhancer Module (PBREM) (AID 2282955); conditions: HepG2 PBREM cis-reporter, Attagene multiplexed transcription; actives raise or lower the signal
Summary of the method: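 Fluorescence of labelled reporter cDNA fragments, resolved by capillary electrophoresis, gives mRNA induction in transfected HepG2 cells treated for 24 h; DMSO serves as negative control and baseline.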

[11] = target: Paired box protein Pax-6 (Homo sapiens) (UniProt P26367); experiment: ATG_Pax6_CIS: Attagene CIS-FACTORIAL HepG2 Assay for human Paired Box 6 (PAX6) (AID 2282956); conditions: HepG2 CIS-FACTORIAL PAX6 reporter transcription, RNA readout; actives raise or lower the signal
Sequence of Paired box protein Pax-6 (Homo sapiens) (P26367 whole entry, looked up): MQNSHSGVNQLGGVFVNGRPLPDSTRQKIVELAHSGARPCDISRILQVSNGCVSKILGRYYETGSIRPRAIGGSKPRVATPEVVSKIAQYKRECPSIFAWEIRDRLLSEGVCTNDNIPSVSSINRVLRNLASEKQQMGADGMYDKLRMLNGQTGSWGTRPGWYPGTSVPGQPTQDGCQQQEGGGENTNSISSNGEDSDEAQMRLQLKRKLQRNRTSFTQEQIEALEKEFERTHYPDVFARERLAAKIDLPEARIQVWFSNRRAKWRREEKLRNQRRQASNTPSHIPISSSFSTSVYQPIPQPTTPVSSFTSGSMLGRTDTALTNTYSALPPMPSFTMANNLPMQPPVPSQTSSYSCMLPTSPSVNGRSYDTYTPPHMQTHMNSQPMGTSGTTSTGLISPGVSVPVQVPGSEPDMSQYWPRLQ
Summary of the method: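 Transient MRTU transfection of HepG2 → compound exposure 24 h → TriZol RNA, oligo(dT) RT → PCR, 6-FAM primer extension, HpaI cut → capillary electrophoresis; activity fitted both directions against DMSO.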

[12] = ATG_PXRE_CIS: Attagene CIS-FACTORIAL HepG2 Assay for human Pregnane X Receptor Element (PXRE) (AID 2282957); conditions: HepG2 Attagene CIS-FACTORIAL PXRE reporter, mRNA; actives raise or lower the signal
Summary of the method: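 Transfect HepG2 with MRTUs (cis promoter elements); dose chemical, incubate 24 h; isolate RNA, RT with oligo(dT), PCR, 6-FAM label, HpaI cut, CE. Gain/loss fit vs DMSO.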

[13] = ATG_PPRE_CIS: Attagene CIS-FACTORIAL HepG2 Assay for human Peroxisome Proliferator-activated Response Element (PPRE) (AID 2282958); conditions: HepG2 PPRE cis-element reporter, Attagene transcription factor profiling; actives raise or lower the signal
Summary of the method: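 Cells are first transfected transiently with the multiplexed reporter library, then dosed for 24 h. Total RNA is reverse-transcribed, amplified, fluorescently end-labeled and HpaI-cut before capillary electrophoresis; activity is fitted bidirectionally against DMSO controls.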

[14] = target: Transcription factor Sp1 (Homo sapiens) (UniProt P08047); experiment: ATG_Sp1_CIS: Attagene CIS-FACTORIAL HepG2 Assay for human Specificity Protein 1 (Sp1) (AID 2282961); conditions: HepG2 Sp1 cis-reporter transcription, actives raise or lower the signal
Sequence of Transcription factor Sp1 (Homo sapiens) (P08047 whole entry, looked up): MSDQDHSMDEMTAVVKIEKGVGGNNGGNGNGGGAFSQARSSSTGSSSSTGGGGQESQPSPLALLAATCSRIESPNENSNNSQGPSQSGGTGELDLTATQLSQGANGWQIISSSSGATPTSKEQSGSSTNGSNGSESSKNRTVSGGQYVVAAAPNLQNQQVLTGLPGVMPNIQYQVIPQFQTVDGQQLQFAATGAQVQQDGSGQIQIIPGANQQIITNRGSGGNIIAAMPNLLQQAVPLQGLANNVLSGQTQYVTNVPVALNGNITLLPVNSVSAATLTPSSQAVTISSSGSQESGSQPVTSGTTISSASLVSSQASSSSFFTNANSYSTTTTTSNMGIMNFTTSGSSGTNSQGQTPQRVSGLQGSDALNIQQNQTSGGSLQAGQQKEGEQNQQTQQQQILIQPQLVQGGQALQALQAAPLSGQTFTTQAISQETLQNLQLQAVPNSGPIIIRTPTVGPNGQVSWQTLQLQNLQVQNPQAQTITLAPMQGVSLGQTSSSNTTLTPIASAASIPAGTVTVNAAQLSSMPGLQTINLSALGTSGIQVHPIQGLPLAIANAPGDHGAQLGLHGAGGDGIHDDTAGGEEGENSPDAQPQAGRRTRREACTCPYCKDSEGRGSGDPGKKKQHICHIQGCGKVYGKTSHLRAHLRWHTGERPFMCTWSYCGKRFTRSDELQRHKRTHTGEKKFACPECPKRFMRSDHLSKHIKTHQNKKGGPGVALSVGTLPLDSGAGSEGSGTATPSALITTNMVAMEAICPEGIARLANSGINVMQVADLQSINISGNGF
Summary of the method: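 Endogenous Sp1 activity was gauged in human liver HepG2 cells bearing transfected reporter units under a cis-regulating promoter. After 24 h dosing, reporter mRNA was quantified by RT-PCR with capillary electrophoresis, and activity fitted bidirectionally versus DMSO.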

[15] = target: Signal transducer and activator of transcription 3 (Homo sapiens) (UniProt P40763); experiment: ATG_STAT3_CIS: Attagene CIS-FACTORIAL HepG2 Assay for human Signal Transducer and Activator of Transcription 3 (STAT3) (AID 2282963); conditions: HepG2, Attagene cis-factorial STAT3 reporter transcription; actives raise or lower the signal
Sequence of Signal transducer and activator of transcription 3 (Homo sapiens) (P40763 whole entry, looked up): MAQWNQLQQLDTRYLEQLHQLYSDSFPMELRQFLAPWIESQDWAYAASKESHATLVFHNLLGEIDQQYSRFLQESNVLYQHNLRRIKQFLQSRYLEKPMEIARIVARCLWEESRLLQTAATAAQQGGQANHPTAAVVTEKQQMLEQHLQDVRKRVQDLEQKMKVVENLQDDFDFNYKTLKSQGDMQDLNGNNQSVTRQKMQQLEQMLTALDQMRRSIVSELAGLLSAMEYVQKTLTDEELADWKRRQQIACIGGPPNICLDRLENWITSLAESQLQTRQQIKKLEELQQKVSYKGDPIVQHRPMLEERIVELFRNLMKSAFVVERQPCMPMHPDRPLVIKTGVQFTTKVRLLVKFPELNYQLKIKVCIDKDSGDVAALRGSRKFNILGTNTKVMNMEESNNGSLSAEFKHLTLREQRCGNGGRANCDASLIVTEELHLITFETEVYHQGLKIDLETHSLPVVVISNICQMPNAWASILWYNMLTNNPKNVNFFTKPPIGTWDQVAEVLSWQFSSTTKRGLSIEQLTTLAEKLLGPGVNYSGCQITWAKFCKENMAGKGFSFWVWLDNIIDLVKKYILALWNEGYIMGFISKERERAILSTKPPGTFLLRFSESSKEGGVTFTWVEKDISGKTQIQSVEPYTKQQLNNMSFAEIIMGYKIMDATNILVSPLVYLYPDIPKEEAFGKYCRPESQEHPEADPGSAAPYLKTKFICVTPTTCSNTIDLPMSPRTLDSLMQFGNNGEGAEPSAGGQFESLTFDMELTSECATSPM
Summary of the method: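 After a 24 h compound incubation, total RNA from MRTU-transfected HepG2 cells was converted to cDNA and reporter sequences PCR-amplified, labelled and profiled by capillary electrophoresis. Gain and loss of signal were referenced to DMSO.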

[16] = ATG_TA_CIS: Attagene CIS-FACTORIAL HepG2 Assay for human TA Basal Promoter (AID 2282964); conditions: HepG2 Attagene CIS-factorial TA basal promoter reporter; actives raise or lower the signal
Summary of the method: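 HepG2 cells transiently transfected with multiple reporter units under cis promoter elements, reporting endogenous transcription factor activity; this endpoint tracks the TA basal promoter as background control. Reporter mRNA after 24 h dosing measured by RT-PCR/capillary electrophoresis; bidirectional fits versus DMSO.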

[17] = ATG_TCF_b_cat_CIS: Attagene CIS-FACTORIAL HepG2 Assay for human T-Cell-Factor with beta-catenin (TCF/b-cat) (AID 2282965); conditions: HepG2 TCF/beta-catenin cis-reporter transcription, actives raise or lower the signal
Summary of the method: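 Endogenous transcription factor activity is captured through cis-promoter reporter constructs transiently introduced into human HepG2 liver cells. Induced reporter mRNA is measured after 24 h and fitted bidirectionally relative to DMSO.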

[18] = ATG_RORE_CIS: Attagene CIS-FACTORIAL HepG2 Assay for human RAR-related Orphan Receptor Element (RORE) (AID 2282959); conditions: HepG2 Attagene cis-factorial RORE reporter, mRNA; actives raise or lower the signal
Summary of the method: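 Cells were HepG2 carrying transfected cis-regulated reporter constructs, dosed for 24 hours. Total RNA was reverse-transcribed and reporter cDNA amplified, fluorescently labeled and sized by capillary electrophoresis. Activity was fitted bidirectionally relative to DMSO.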

[19] = ATG_Sox_CIS: Attagene CIS-FACTORIAL HepG2 Assay for human SRY-box transcription factor (SOX) (AID 2282960); conditions: HepG2 Attagene cis-factorial SOX reporter, mRNA; actives raise or lower the signal
Summary of the method: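 Transient MRTU transfection of HepG2; 24 h compound incubation; TriZol RNA, oligo(dT) RT, PCR, 6-FAM primer extension, HpaI cut, CE. Bidirectional fit, DMSO = baseline.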

[20] = ATG_SREBP_CIS: Attagene CIS-FACTORIAL HepG2 Assay for human Sterol Regulatory Element Binding (SREBP) (AID 2282962); conditions: HepG2 Attagene cis-factorial SREBP reporter, mRNA; actives raise or lower the signal
Summary of the method: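 Transfected HepG2 (cis-regulated reporter library, endogenous TFs) → compound 24 h → total RNA → oligo(dT) RT → reporter-specific PCR → FAM primer extension, HpaI cut → CE fluorescence. Fit bidirectional vs DMSO.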

Measured: AC50

OCCN1CCNCC1
not listed: [18] | [19] | [20]
inactive: all other assays above

Nc1cc(N)cc(C(=O)O)c1
not listed: [10]
inactive: all other assays above

COc1cc2ncnc(Nc3cccc(Cl)c3)c2cc1OC
active: [3] 5.56 µM | [6] 11.4 µM | [9] 20.1 µM | [11] 25 µM | [16] 9.84 µM | [17] 6.77 µM
not listed: [10] | [13]
inactive: all other assays above

COC(C(=O)O)c1ccccc1 (stereo not drawn)
inactive: all assays above

c1ccc2c(c1)c1cccc3ccc4cccc2c4c31
not listed: [13]
inactive: all other assays above

CC(C)(C)C(=O)c1ccccc1
active: [12] 53 µM
not listed: [13] | [18] | [19] | [20]
inactive: all other assays above

Nc1ccc(F)c([N+](=O)[O-])c1
not listed: [15]
inactive: all other assays above
